Source: PubChem (National Center for Advancing Translational Sciences (NCATS))
Shown are actives, neighbours in structure and some others; about 14% of the full set was active somewhere.
HCV inhibitor – HCV inhibition | 340,000 tested, 3.4% active | Potency, µM (series often up to 41.8 µM), for the others: top-dose activity change, negative = inhibition, usual class: inhibitors | Huh7.5.1 HCVcc-Cre infection, luciferase reporter, 44 h | AID 651820; also: potency is read from the fitted curve at half-maximal effect
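Infectious HCVcc-Cre (~0.5 moi) was added to cells just after compound, with cells seeded 4 h earlier at 1,000 per well. Luciferase activity after 44 h culture reported infection; substrate was incubated 15 min at room temperature before reading.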
HCMV inh – inhibitors of human cytomegalovirus. HFF cells, HCMV-luciferase reporter, 72 h; active compounds read low. activity change, negative = inhibition, % at 57.5 µM. AID 1259415. 410,000 tested, 4.5% active; in the data active = activity change below about -60%; inconclusive = no clear call, values can overlap the other calls; inactive = above about -39%
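Screen run at 2 compound doses on HFFs infected with reporter HCMV, MOI 1 PFU/cell. Luciferase activity from cell lysates at 72 h post infection gave inhibition relative to buffer-only and Salinomycin wells.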
Marburg entry inh – inhibitors of Marburg virus binding or cell entry. Marburg virus pseudotyped entry inhibition, cell reporter. Potency, µM (doses to about 37.8 µM), inactives show at the highest dose activity change, negative = inhibition, usual class: inhibitors. 300,000 tested, 1.8% active; calls by dose curve; tested in HEK293 cells; also: potency is read from the fitted curve at half-maximal effect
LASV entry inh – Lassa virus entry inhibition; Lassa virus pseudotype entry inhibition, cell reporter; Potency, µM (highest dose often 37.9 µM), for the others: at the highest dose activity change, negative = inhibition, most hits filed as inhibitors; 300,000 tested, 1.2% active; AID 540256; calls by dose curve; tested in HEK293 cells; also: potency is read from the fitted curve at half-maximal effect; nearly all actives have a fitted effect of over 50% in size
Pf growth 96h – inhibits malaria parasite growth, 96 h. P. falciparum luciferase reporter growth, 96 h. Potency, µM (highest dose often 28.7 µM), without a hit: at the top dose activity change, negative = inhibition, usual class: inhibitors. 320,000 tested, 6.9% active. AID 504834; also: potency is read from the fitted curve at half-maximal effect
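P. falciparum expressing integrated firefly luciferase grown in erythrocytes (2% hematocrit, 0.05% parasitemia final) with compounds for 96 hours at 37 C, 5% CO2. Growth inhibition read as loss of luminescence after adding luciferase detection reagent.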
Pf growth 48h – P. falciparum growth inhibition at 48 hours (one generation). AID 504832. Potency, µM (highest dose often 28.7 µM), for inactives: at the top dose activity change, negative = inhibition, usual class: inhibitors. 310,000 tested, 5.9% active. P. falciparum luciferase growth in erythrocytes, 48 h; also: potency is read from the fitted curve at half-maximal effect
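Luciferase-expressing P. falciparum in infected erythrocytes (2% hematocrit, 0.1% parasitemia final) in RPMI 1640/0.5% Albumax were exposed to compound for 48 hours at 37 C, 5% CO2; growth read as luminescence.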
The depositor's hits bear a star; i = inactive; u = inconclusive; x = no result given; [ ] = dose if it differs, or a comment. Unless noted, calls follow the shape of the dose curve; as a rule, active = well fitted inhibition curve with a large enough effect; inconclusive = small, poorly fitted or top-dose-only effect, or another doubt; inactive = no such curve, though single readings can be large or run the other way. % is scaled to controls: 0 for no effect and ±100 for the full control effect.

SMILES	HCV inhibitor	HCMV inh	Marburg entry inh	LASV entry inh	Pf growth 96h	Pf growth 48h
Cc1cc(C)cc(OC(=O)c2cc(-c3ccc(Cl)cc3)on2)c1	x	-1	4%[46.1 µM]	-5%[46.1 µM]	x	x
Cc1ccc(N=Nc2cc(C)ccc2O)c(C)c1	7%	-7	x	x	68%	100%
CC(C)(C)C(=O)NNC(=O)c1cc(C(C)(C)C)nn1Cc1ccccc1	8%	-31	10µM*	u	-14%	-11%
Cn1c(=O)c2c(ncn2Cc2ccc(Cl)c(Cl)c2)n(C)c1=O	u	-70*	u	-15%	8%	-18%
COC(=O)c1ccccc1NC(=O)c1cc(CN2CCCC2)on1	x	16	x	1%[46.1 µM]	x	x
FC(F)(F)c1cnc(-c2cnc(-c3ccccn3)nc2)c(Cl)c1	-9%	12	u	-26%	6.6µM*	329%
COc1ccc(Cn2c(C)nc3c(c(=O)c4ccccc4n3C)c2=O)cc1	1%	-14	3%	-16%	u	u
CCCCOC(=O)c1ccc(NC(=O)c2cc(-c3ccccc3)on2)cc1	x	-3	19%[46.1 µM]	18%[46.1 µM]	x	x
COc1cccc(C(c2ccccc2)N2C3CCC2CN(S(=O)(=O)c2ccc(F)cc2)CC3)c1 (stereo unspecified)	-8%	-18	u	u	0%	2.1µM*
CCOC(=O)c1c(CN2CCN(c3ccccc3)CC2)oc2cc(Br)c(O)cc12	u	22	x	x	u	1.7µM*
CC1CCCN(Cc2c(O)ccc3c(=O)c(Oc4ccccc4Cl)c(C(F)(F)F)oc23)C1 (stereo unspecified)	x	-14	1%[46.1 µM]	-11%[46.1 µM]	x	x
Cc1nnc(N2CCCC(C(=O)NCc3cccc(F)c3)C2)c2nn(-c3ccccc3)c(C)c12 (stereo unspecified)	u	u	x	x	u	-12%
Brc1cccc(Nc2nc(-c3cccnc3)cs2)c1	10µM*	113	-14%	u	102%	0%
COc1ccc(Cl)cc1Nc1nc(C)nc2c1nnn2Cc1ccccc1	u	11	1%[46.1 µM]	-2%[46.1 µM]	-15%	-15%
O=C1NC(Cc2ccccc2)c2nc3ccc(F)cc3c(=O)n2-c2cc3ccccc3cc21 (stereo unspecified)	x	-28	x	x	x	x
CC(=O)c1ccc(N2CCN(C(=O)C3CCN(S(=O)(=O)c4ccc5c(c4)CC(C)N5C(C)=O)CC3)CC2)cc1 (stereo unspecified)	u	12	x	x	u	u
CCOC(=O)c1cc(C#N)c(Oc2cccc(C(F)(F)F)c2)nc1-c1ccccc1	u	-39	u	u	u	13µM*
CCOC(=O)[C@]12Cc3c(cc(OC)c(OC)c3OC)[C@H]1N(C(C)C)C(=O)c1cc(OC)ccc12	x	-100*	x	x	x	x
COc1cc(OC)c(NC(=O)Cn2c(=O)cc(C(F)(F)F)c3c(C)nn(C)c32)cc1Cl	x	16	x	8%[46.1 µM]	x	x
COc1ccc(-c2nnc(-c3ccc(C)cc3)o2)cc1	0%	13	u	21%[46.1 µM]	-3%	104%
CCN1C(=O)c2ccccc2Sc2ccc(C(=O)NCCCN(CC(C)C)CC(C)C)cc21	-20%	1	u	u	27%	10µM*
CCCn1c(NC(=O)c2ccco2)nc2ccccc21	u	u	1%	-8%	43%	u
Cc1ccccc1Nc1nc(N)nc(CSc2ccc(F)cc2)n1	-9%	32	x	x	299%	i
CSCCCNC(=S)N1CCN(c2ccc(C(C)=O)cc2)CC1	10%	-10	7%[46.1 µM]	-19%	12µM*	u
COc1ccc(/C=N/NC(=O)c2sccc2C)c2ccccc12	14%	-62*	x	x	x	x
SMILES	HCV inhibitor	HCMV inh	Marburg entry inh	LASV entry inh	Pf growth 96h	Pf growth 48h
CCOc1ccc(NC(=O)N(C)CCc2c(C)nn(C)c2C)cc1	x	22	x	10%[46.1 µM]	x	x
COc1ccc2c(C)nc(Nc3nc(-c4ccccc4)cc(=O)[nH]3)nc2c1	5.6µM*	-93*	u	4.6µM*	-8%	3%
C=CCOC(=O)N[C@H](/C(C(=O)OC)=C(\C)NCc1ccccc1)c1ccc(Br)cc1	x	x	7%[14.2 µM]	x	x	x
CCS(=O)(=O)c1ccccc1C(=O)Nc1ccc(-c2nc3ccccc3s2)cc1	x	28	x	-21%[46.1 µM]	x	x
Cc1cc(C)c(S(=O)(=O)N2CCN(C(=O)c3cc(=O)[nH]c4ccccc34)CC2)c(C)c1	-6%	-1	x	x	u	12µM*
CCc1cc2c(nc1CC)CCN(CC/C(C)=N/OC[C@H]1O[C@H](c3ccccc3)C=C[C@@H]1Oc1ccc(OC)cc1)C2	-15%[8.37 µM]	x	-25%[14.2 µM]	-16%	4.7µM*	u
CC1(C(=O)NS(=O)(=O)c2ccc(C#N)cc2)CCN1C(=O)c1ccccc1CCc1ccccc1 (stereo unspecified)	x	-9	x	x	x	x
COc1ccccc1CNC(=O)C(Cc1ccccc1)NS(=O)(=O)c1ccc2c(c1)CCN2C(C)=O (stereo unspecified)	x	6	u	-5%[46.1 µM]	x	x
O=c1[nH]c(O)c(N=Nc2ccc3c(c2)OCCO3)c(=O)[nH]1	-14%	-82*	u	u	i	493%
Cc1ccc(-c2nc(NC(=O)c3ccc(S(=O)(=O)N(CCC#N)CCC#N)cc3)sc2-c2ccccc2)cc1	11%	11	u	26%	12µM*	-25%
Cc1ccc(S(=O)(=O)N(C)c2ccc(C(=O)Nc3ccccn3)cc2)cc1	-24%	-1	13%	-10%	u	u
COc1cc(OC)c(N(C)C(=O)c2sc3nc4n(c(=O)c3c2C)CCCCC4)cc1Cl	x	8	x	-1%[46.1 µM]	x	x
CCN1C(=NCCCCO)NC(c2cccc(C(F)(F)F)c2)C(C(=O)OC)=C1C (stereo unspecified)	x	x	-19%[14.2 µM]	x	x	x
CC(C)C(=O)N1CCN(c2nc(-c3ccc(Cl)cc3)cs2)CC1	u	-70*	x	x	40%	6%
O=C(Nc1ccc2c(c1)nc1n2CCN(Cc2ccccc2)C1)c1cccs1	u	-23	5%	u	16%	u
N#CC1(NC(=O)CSc2nnc(Nc3ccccc3F)s2)CCCC1	5%	48	3%	-16%	12µM*	u
CC[C@H](C)Cc1cn([C@@H](CCCN=C(N)N)C(=O)NCCCCCCCCCCC(=O)N2CCNCC2)nn1	19%	5	x	x	u	4.7µM*
Cn1c(-n2cccc2)c(-c2c(-c3ccc(F)cc3)[nH]c3c2c(=O)n(C)c(=O)n3C)c(=O)n(C)c1=O	x	27	9%[46.1 µM]	16%[46.1 µM]	x	x
Cc1ccc(S(=O)(=O)c2nc(Nc3ccccc3N3CCOCC3)sc2Cl)cc1	10µM*	-34	u	0%	u	u
